{"source": "PubChem BioAssay (NCATS)", "note": "Values joined by “and” are separate entries in the source; they are usually repeats but may differ in a detail not shown here. Identical values can stand only once. Values without a mark were called inactive. Unless noted, calls come from the whole dose curve. Potency is the fitted concentration of half-maximal effect.", "data": [{"target": "Glucocorticoid receptor (Homo sapiens) (UniProt P04150)", "sequence (P04150 whole entry, looked up, the tested form may be a part)": "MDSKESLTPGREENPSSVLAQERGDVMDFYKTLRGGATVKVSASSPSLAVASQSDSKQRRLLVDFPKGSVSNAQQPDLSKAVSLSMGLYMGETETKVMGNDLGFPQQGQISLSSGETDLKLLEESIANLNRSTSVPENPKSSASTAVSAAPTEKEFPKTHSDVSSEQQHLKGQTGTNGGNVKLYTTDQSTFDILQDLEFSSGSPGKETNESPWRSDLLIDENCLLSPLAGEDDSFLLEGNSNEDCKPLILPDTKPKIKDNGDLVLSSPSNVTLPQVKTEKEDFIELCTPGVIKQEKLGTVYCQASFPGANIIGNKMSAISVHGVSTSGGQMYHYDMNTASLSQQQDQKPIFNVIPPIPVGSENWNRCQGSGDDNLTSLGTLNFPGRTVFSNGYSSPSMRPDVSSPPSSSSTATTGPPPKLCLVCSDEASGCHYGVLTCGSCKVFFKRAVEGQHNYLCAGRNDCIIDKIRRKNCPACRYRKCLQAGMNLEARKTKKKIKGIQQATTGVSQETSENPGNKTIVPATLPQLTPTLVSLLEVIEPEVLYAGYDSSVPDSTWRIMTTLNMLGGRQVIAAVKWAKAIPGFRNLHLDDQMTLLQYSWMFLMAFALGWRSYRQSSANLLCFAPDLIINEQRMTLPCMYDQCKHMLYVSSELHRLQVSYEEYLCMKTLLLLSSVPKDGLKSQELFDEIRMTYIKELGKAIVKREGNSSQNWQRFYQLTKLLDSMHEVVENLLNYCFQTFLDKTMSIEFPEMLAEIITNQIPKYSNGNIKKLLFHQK", "experiment": "GR-GFP Redistribution (AID 450;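 active = compounds whose dose series gives a full or clear partial fitted curve of increased nuclear translocation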)", "conditions": "U2OS GR-GFP nuclear translocation, laser cytometry, 2 h", "values": [{"compound": "Brc1c(NC2=NCCN2)ccc2nccnc12", "Potency": "> 46 µM and > 20.6 µM"}, {"compound": "CO[C@@]1(NC(=O)CSCC#N)C(=O)N2C(C(=O)O)=C(CSc3nnnn3C)CS[C@@H]21", "Potency": "> 20.6 µM"}, {"compound": "CC(C)[N+](C)(CCOC(=O)C1c2ccccc2Oc2ccccc21)C(C)C", "Potency": "> 46 µM and > 20.6 µM"}, {"compound": "CC(=O)OC(C)C[N+](C)(C)C", "note": "(stereo not given)", "Potency": "> 20.6 µM"}, {"compound": "CC(=O)OCC1=C(C(=O)O)N2C(=O)[C@@H](NC(=O)Cc3cccs3)[C@H]2SC1", "Potency": "> 20.6 µM"}, {"compound": "COc1cc(C(=O)OCCCN2CCCN(CCCOC(=O)c3cc(OC)c(OC)c(OC)c3)CC2)cc(OC)c1OC", "Potency": "> 46 µM and > 20.6 µM"}]}, {"target": "Glucocorticoid receptor (Homo sapiens) (UniProt P04150)", "experiment": "GR-EFC Redistribution (AID 451)", "conditions": "CHO-K1 GR-EFC translocation, beta-gal luminescence, 2 h", "in_short": "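CHO-K1 cells stably expressing nuclear-localized β-gal enzyme acceptor and GR fused C-terminally to the enzyme donor fragment; ligand-driven nuclear translocation restores β-gal by complementation. Compounds titrated up to 46 uM final, 2 h at 37 °C; luminescence read.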", "values": [{"compound": "CCN1CCc2nc(N)oc2CC1", "Potency": "> 46 µM"}, {"compound": "Cc1nc2ccccn2c(=O)c1CCN1CCC(C(=O)c2ccc(F)cc2)CC1", "Potency": "> 46 µM"}, {"compound": "CC1=C(C)C(=O)C(CCCCC#CCCCC#CCO)=C(C)C1=O", "Potency": "> 46 µM"}, {"compound": "CN(C)CCN(Cc1cccs1)c1ccccn1", "Potency": "> 46 µM and > 20.6 µM"}, {"compound": "COc1ccc2c(c1OC)C(=O)O[C@@H]2[C@H]1c2c(cc3c(c2OC)OCO3)CCN1C", "Potency": "> 46 µM"}, {"compound": "COCC(=O)O[C@]1(CCN(C)CCCc2nc3ccccc3[nH]2)CCc2cc(F)ccc2[C@@H]1C(C)C", "Potency": "> 46 µM"}, {"compound": "FC(F)(F)c1ccccc1-n1ccnc1", "Potency": "> 46 µM"}, {"compound": "CCN(CC)CCNC(=O)c1ccc(NC(C)=O)cc1", "Potency": "> 46 µM"}, {"compound": "O=C(CCNNC(=O)c1ccncc1)NCc1ccccc1", "Potency": "> 46 µM and > 20.6 µM"}, {"compound": "CC(=O)Nc1nnc(S(N)(=O)=O)s1", "Potency": "> 46 µM and > 20.6 µM"}, {"compound": "CC1=NS(=O)(=O)c2cc(Cl)ccc2N1", "Potency": "> 46 µM and > 20.6 µM"}, {"compound": "Brc1c(NC2=NCCN2)ccc2nccnc12", "Potency": "> 46 µM"}, {"compound": "CC(C)[N+](C)(CCOC(=O)C1c2ccccc2Oc2ccccc21)C(C)C", "Potency": "> 46 µM and > 20.6 µM"}, {"compound": "COc1cc(C(=O)OCCCN2CCCN(CCCOC(=O)c3cc(OC)c(OC)c(OC)c3)CC2)cc(OC)c1OC", "Potency": "> 46 µM and > 20.6 µM"}]}]}
